Screening data (PubChem)
This is a sample that favours compounds with a hit; in the whole collection about 21% have one here.
TDP1 cell CPT – growth inhibition of DT40 Tdp1-/-;hTDP1 cells with camptothecin (screen for TDP1 inhibitors). chicken DT40 Tdp1-/-;hTDP1 cells + 20 nM CPT, ATP luminescence, 48 h. Potency, µM (doses to about 46.2 µM), without a hit: at the highest dose activity change, negative = growth inhibition, actives largely listed as inhibitors. 420,000 compounds, 12% hits; further: potency means the concentration at half of the fitted maximal effect; on the % scale 0 is the no-effect control and ±100 the full control effect; nearly all actives have a fitted effect of over 55% in size
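Chicken DT40 Tdp1-/- cells stably complemented with human TDP1 were seeded at 400 cells/well in medium containing 20 nM camptothecin, exposed to pin-transferred compounds, and grown at 37 °C for at least 48 hr. Viability was read as ATP luminescence.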
ClpP mod – qHTS Assay for Activators of ClpP | Potency, µM (top dose mostly 57.5 µM), for the others: at the highest dose activity change, negative = active | purified B. subtilis ClpP, FRET peptide cleavage, 20 min | 340,000 compounds, 1.9% hits; active means well fitted falling curve with a large enough effect; inconclusive means small, poorly fitted or top-dose-only effect; inactive means no such curve, though single readings can be large or run the other way; further: potency means the concentration at half of the fitted maximal effect; the source files actives as falling curves though it sought activators and does not explain the sign; nearly all actives have a fitted effect of over 65% in size
Target sequence (P80244 whole entry, looked up): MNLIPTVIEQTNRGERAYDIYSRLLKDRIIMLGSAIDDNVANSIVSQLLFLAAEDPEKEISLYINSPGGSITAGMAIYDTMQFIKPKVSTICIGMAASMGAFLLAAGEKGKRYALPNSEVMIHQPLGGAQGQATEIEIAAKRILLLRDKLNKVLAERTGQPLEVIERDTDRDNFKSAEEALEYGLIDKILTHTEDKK
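FRET quenching reversal measured ClpP activation: 10 microg/mL B. subtilis ClpP at pH 8 with the FRET-FV decapeptide, read at 430 nm after 320 nm excitation. The 20-min minus 0-min signal was scaled between DMSO/no-enzyme wells and ADEP (5.8 microM final).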
IL-1B inflam inh – inhibitors of inflammasome signaling (IL-1 beta secretion); THP-1 LPS/ATP IL-1B secretion, AlphaLISA, 16 h; stronger effect = lower value; activity change, % at 57.5 µM; 360,000 compounds, 4.7% hits; in the data active means activity change below about -50%; inconclusive means mostly about -30% to -49%; further: on the % scale 0 is the no-effect control and ±100 the full control effect
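Secreted IL-1B measured by AlphaLISA bead assay after 16 h compound exposure of THP-1 cells; compounds (final up to 57.5 uM) added 1 h before LPS (250 ng/mL) and ATP (1.25 mM) stimulation; lower signal means less secretion.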
DRD3 agonist – D3 dopamine receptor (human) agonism. P35462. D3R DiscoveRx beta-arrestin cells, luminescence, 90 min. max activation, %. 410,000 compounds, 0.58% hits. AID 652048; in the data active means max activation above about 30%; further: 0% is about no effect
Target sequence (P35462 whole entry, looked up): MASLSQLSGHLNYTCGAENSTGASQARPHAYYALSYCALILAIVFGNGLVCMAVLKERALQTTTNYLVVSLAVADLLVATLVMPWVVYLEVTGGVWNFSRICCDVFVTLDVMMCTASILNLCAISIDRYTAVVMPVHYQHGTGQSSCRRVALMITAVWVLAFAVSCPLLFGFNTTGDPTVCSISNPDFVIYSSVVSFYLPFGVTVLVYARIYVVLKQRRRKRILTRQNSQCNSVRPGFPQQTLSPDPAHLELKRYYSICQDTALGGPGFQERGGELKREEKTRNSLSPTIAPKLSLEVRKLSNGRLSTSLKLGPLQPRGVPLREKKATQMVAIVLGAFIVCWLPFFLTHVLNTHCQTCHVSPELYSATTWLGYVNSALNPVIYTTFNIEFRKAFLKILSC
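Agonist mode: compounds and dopamine controls were applied to plated cells for 90 min at 37 degrees C after an overnight attachment at 1500 cells/well. Luminescent read-out followed 30 - 60 minutes at room temperature with DiscoveRx detection reagent.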
TDP1 cell noCPT – qHTS for Inhibitors of human tyrosyl-DNA phosphodiesterase 1 (TDP1): qHTS in cells in absence of CPT | 420,000 compounds, 15% hits | Potency, µM (highest dose often 46.2 µM), inactives show at the top dose activity change, negative = growth inhibition, most hits filed as inhibitors | DT40 Tdp1-/- hTDP1 cells, no CPT, ATP luminescence, 48 h; further: potency means the concentration at half of the fitted maximal effect; on the % scale 0 is the no-effect control and ±100 the full control effect; nearly all actives have a fitted effect of over 55% in size
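Luminescent ATP content (CellTiter-Glo) served as the growth readout. Knockout chicken DT40 cells expressing human TDP1 were exposed to compounds without camptothecin for a minimum 48 hr at 37 °C.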
D3 antag – antagonists of human D3 dopamine receptor. P35462. D3R cells, DiscoveRx beta-arrestin luminescence, antagonist mode; stronger effect = lower value. max response, negative = inhibition, %. 360,000 compounds, 2.5% hits; in the data active means max response below about -50%; inconclusive means no clear call, values can overlap the other calls; further: on the % scale 0 is the no-effect control and ±100 the full control effect
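Cells expressing the human receptor were seeded at 1500 cells/well, incubated overnight at 37 degrees C in 5% CO2, then exposed to library compounds with dopamine controls for 90 minutes at 37 degrees C before luminescent detection.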
Starred values were filed as active, the others as inactive; i = inactive; ? = inconclusive; . = no result shown; [ ] = dose if it differs, or a comment. Unless noted, the call rests on the fitted dose curve; in most records, active means well fitted inhibition curve with a large enough effect; inconclusive means small, poorly fitted or top-dose-only effect; inactive means flat fitted curve, though single readings scatter.

SMILES	TDP1 cell CPT	ClpP mod	IL-1B inflam inh	DRD3 agonist	TDP1 cell noCPT	D3 antag
O=CNc1cc(-c2cccc(F)c2)cn2c(-c3ccc(F)cc3)cnc12	29µM*	?	2	-8	?	0
CCCSc1nnc2c(n1)OC(c1ccc(OCC(=O)O)cc1)Nc1ccccc1-2 (centres undefined)	-19%	-2%	.	-12	-1%	.
COc1ccc(CNC(=O)CCCn2c(=O)c3cccn3c3ccc(F)cc32)cc1OC	18µM*	-6%	.	5	18µM*	.
Cn1cnc(S(=O)(=O)Nc2ccc(OC(F)F)cc2)c1	6%	1%	-2	6	-1%	9
CCOc1ccccc1NC(=O)CSC1=NN2CCCC(=O)N=C2S1	-17%	.	35	1	?	4
CCCC(=O)Nc1c(-c2ccccc2OC)c(=O)c2ccccc2n1C	-11%	1%	25	10	-21%	-17
CCOC(=O)C=C1CCN(c2ncc(C(F)(F)F)cc2Cl)CC1	-22%	1%	-7	1	-18%	20
CN(C)CCNc1ccc2nnn3c4ccc(O)cc4c(=O)c1c23	0.18µM*	0%	-53*	1	0.18µM*	-24
O=C(Nc1ccccc1)N1CCN(Cc2ccc(Cl)cc2)CC1	?	2%	-10	-4	?	10
O=C1CC(c2cccc(O)c2)c2c(nc(SCc3ccccc3F)[nH]c2=O)N1 (centres undefined)	-12%	1%	.	-17	-10%	.
CCOC(=O)n1c(=O)n(Cc2ccccc2C)c2ccccc21	-28%	.	-4	3	?	2
CC(=O)c1cccc(NC(=O)c2ccc(OCc3c(C)noc3C)cc2)c1	-12%	-1%	18	-8	-19%	-5
Cc1ccc(S(=O)(=O)C/N=C(/NC(=S)N(c2ccccc2)c2ccccc2)c2ccccc2)cc1	?	0%	21	-14	-15%	-56*
COCCN=c1scc(-c2ccco2)n1/N=C/c1ccc(O)c(O)c1O	?	.	33	117*	?	19
COc1ccccc1N(Cc1ccccc1)S(=O)(=O)c1cccc(C(=O)NC2CC(C)(C)NC(C)(C)C2)c1	18µM*	2%	?	-23	18µM*	-21
CCN(CC(=O)Nc1c(F)cccc1F)C(=O)Cc1ccc(S(=O)(=O)N2CCOCC2)s1	2%	?	6	-1	0%	0
Cc1ccc(NC(=O)Cc2ccc(Cl)cc2)cc1S(=O)(=O)N1CCCCCC1	?	-5%	?	1	?	6
Oc1ccc(NC(=S)N=Nc2c(O)[nH]c3ccc(Br)cc23)cc1	-78%	.	-64*	-12	23µM*	-24
CCCS(=O)(=O)NCCc1csc2nc(-c3ccc(C)cc3)nn12	?	1%	.	-2	23µM*	.
C=Cc1ccc(CC2(C)C(=O)Nc3ccc(Cl)cc32)cc1 (centres undefined)	-12%	-3%	15	8	-27%	15
CCOC(=O)COc1cccc2c(=O)n(CC(N)=O)ccc12	-10%	4%	-58*	1	29%	-10
Cc1ccc(-c2csc3ncnc(N4CCN(S(=O)(=O)c5cccs5)CC4)c23)cc1	?	-11%	29	6	21µM*	11
CS(=O)c1ccc(-n2c(=O)n(Cc3ccccc3)c(=O)c3[nH]cnc32)cc1 (centres undefined)	-2%	.	-22	-10	4%	-6
O=C(Nc1ccc(Cl)cc1)N(Cc1cccs1)Cc1cccs1	18µM*	-1%	-24	-2	?	26
CC(=O)c1ccc(NC(=O)/C=C/c2ccc(C)o2)cc1	15µM*	-4%	.	-6	?	.
SMILES	TDP1 cell CPT	ClpP mod	IL-1B inflam inh	DRD3 agonist	TDP1 cell noCPT	D3 antag
CCOc1cc(N2CCOCC2)c(OCC)cc1NC(=O)CN1CCc2ccccc2C1	23µM*	0%	2	0	18µM*	?
Cc1ccc2nc(-c3cc(NC(=O)/C=C/c4ccccc4)ccc3Cl)oc2c1	23µM*	?	.	-10	16µM*	.
CN(N=Nc1ccc([N+](=O)[O-])cc1)c1ccccc1	1%	3%	8	-1	-27%	12
CCNc1nc2c(c(=O)n(C)c(=O)n2C)n1CCCc1ccccc1	12µM*	.	-9	3	5.8µM*	8
COc1ccc(C(=O)C[n+]2cccc3cccc(O)c32)cc1	2%	-1%	.	.	-9%	.
COc1ccc(C(c2c(NC(=O)c3ccccc3)sc(C)c2C)N2CCN(CCO)CC2)cc1 (centres undefined)	-6%	0%	4	5	-1%	-9
CC(=O)N1CCc2c(sc3c2c(=O)n(CCc2ccccc2)c(=O)n3Cc2cccc(C)c2)C1	15µM*	-6%	.	-2	16µM*	.
O=C(Cc1ccc(Cl)c(Cl)c1)Nc1cccc(S(=O)(=O)N2CCOCC2)c1	?	-12%	-80*	-4	?	-3
CN(C)S(=O)(=O)c1ccc(C(=O)NCCS(=O)(=O)N2CCN(c3ccccc3)CC2)cc1	-25%	-2%	.	-5	?	.
CCOc1ccc(S(=O)(=O)NCCC(=O)N2CCN(c3ncccn3)CC2)cc1	-1%	-7%	0	5	?	5
Cc1sc2nc(CSc3ccccc3)nc(N3CCC(C(N)=O)CC3)c2c1C	?	-1%	-63*	3	21µM*	-1
COc1ccc([C@H]2C[C@@H](O)[C@H](n3cc(-c4ccc(F)cc4)nn3)CN2CC2CCCCC2)cc1	?	-3%	3	-7	6.5µM*	3
CC(NC(=O)Cc1cccs1)C(c1cccs1)N1CCN(c2ccccc2)CC1 (centres undefined)	?	-1%	-4	9	?	8
Cc1ccc(NC(=O)Cn2ncc(Cl)c(Cl)c2=O)cc1S(=O)(=O)N1CCCCC1	7.3µM*	-4%	-75*	-14	3.3µM*	-58*
CCOC(=O)C1=C(C)OC2(O)c3ccccc3C(=O)C12O (centres undefined)	?	-2%	-6	-16	21µM*	?
CCCn1cc(S(=O)(=O)c2ccccc2)c(=O)c2cc(F)c(N3CCCCC3)cc21	?	?	.	1	?	.
COc1cccc(/C=C2\SC(=S)N(c3cccnc3)C2=O)c1OC	0%	.	34	5	4%	12
CCc1ccccc1Nc1nc2ccccc2c2nncn12	?	-1%	.	5	?	.
Oc1ccc(C=NN=C2c3ccccc3-c3ccccc32)c(O)c1	?	1%	-58*	-3	15µM*	?
COc1ccc(/C(N)=N/OC(=O)Cc2ccc(OC)c(OC)c2)cc1	?	1%	-78*	2	?	11
